Among the data in PubChem BioAssay (NCATS) are activity (max response) and Potency values, retold here.

Structures are written as SMILES. Values joined by “and” are separate entries in the source; they are usually repeats but may differ in a detail not shown here. Identical values can stand only once. Records with an inconclusive call do not appear. Unmarked numbers belong to inactive results. Active and inactive are the calls of the source. Calls come from the whole dose curve; as a rule, active = well fitted cell-killing curve with a large enough effect; inconclusive = small, poorly fitted or top-dose-only effect; inactive = flat fitted curve, though single readings scatter.
% is set by controls: 0 for no effect and ±100 for the full control effect.

This assay in a line: Cellular viability qHTS for adrenocortical cancer (ACC) cell line SW-13 (AID 1963989).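 For activity (max response): cells grown in serum-free medium with ITS supplement.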 Note: nearly all actives have a fitted effect of over 65% in size. The settings on record: SW-13 ACC cells viability, CellTiter-Glo, 48 h; activity (max response): hits give low values. From the text: PI: Naris Nilubol, MD Surgical Oncology Program, National Cancer Institute (NCI) National Institute of Health (NIH), Bethesda, Maryland Adrenocortical cancer (ACC) is a rare malignancy with poor survival outcomes and few treatment options. Currently, mitotane is the only FDA-approved therapy for ACC. Although adjuvant radiation therapy is rarely utilized, it has the potential to improve survival in select cases. Through a quantitative high-throughput drug screen (qHTS), we identified auranofin (AF), a thioredoxin reductase (TXNRD) inhibitor, as a promising candidate drug. This study aims to evaluate whether AF can enhance the efficacy of radiation therapy in the treatment of ACC. Two human ACC cell lines, SW-13 and NCI-H295R, were screened using the National Center for Advancing Translational Sciences (NCATS) Pharmaceutical Collection (NPC) and the Mechanism Interrogation PlatE (MIPE) library (~4,991 compounds). CellTiter-Glo (Cat # G7570, Promega, Madison, WI) was utilized to measure cell viability. Described herein are the results of the corresponding viability assay.
PROTOCOL TABLE (as described by Inglese J, Shamu CE and Guy RK. 2007) SEQUENCE No. (e.g., 1, 2, 3, etc.); […] (e.g., Cells, Incubation, Reagent, etc.); VALUE; DESCRIPTION. 1; Cells; 5 uL; white, solid-bottom, 1536-well tissue-culture treated plates. 2; Time; overnight culture at 37C with 5% CO2. 3; Compounds and control; 23 nL; Kalypsis pin tool (Wako USA) equipped with a 1536-well pin head to transfer to the assay plates. 4; Time; 48 hours; 37C with 5% CO2. 5; Reagent; 4 uL; CellTiter-Glo luminescent substrate mix. 6; Time; 20 min at room temperature. 7; Detection; Luminescence; ViewLux plate reader NOTES (numbers refer to Sequence numbers above) 1. SW13 cells were harvested from a T175 flask and resuspended in ITS-supplemented DMEM serum-free medium at a concentration of 300 000 cells/mL. Then 5 uL of resuspended cells were dispensed into each well of white, solid-bottom, 1536-well tissue-culture-treated plates using a multidrop combi dispenser. The plates were covered with stainless steel gasket lids. 2-3. The plates were cultured overnight at 37C with 5% CO2. Twenty-three nL of compounds (eight selected concentrations from the NPC / MIPE) or positive control (10 mM stock of bortezomib) in DMSO was transferred to each well of the assay plate using a pin tool (Kalypsys, San Diego, CA, USA). The final concentration of the compounds in the 5 uL assay volume ranged from 0.5 nM to 46 uM. 4-6. After 48 hours of incubation at 37C and 5% CO2, 4 uL of CellTilter-Glo luminescent substrate mix (Promega, Madison, WI, USA) was added to each well. Then the plates were incubated for 20 minutes at room temperature. 7. After incubation, luminescence was measured using a ViewLux plate reader (PerkinElmer, Waltham, MA, USA) with a clear filter was used to measure the number of metabolically competent cells. To determine compound activity in the qHTS assay, the titration-response data for each sample was plotted and modeled by a four-parameter logistic fit yielding IC50 and efficacy (maximal response) values. […] REFERENCES: Inglese J, Shamu CE and Guy RK, Reporting data from high throughput screening of small molecule libraries, Nature Chemical Biology, 2007, 3(8): 438-441. doi.org/10.1038/nchembio0807-438.
(In general: In qHTS, concentration-response curves come from the screen itself.)
As for `c1ccc(CN2CCNCC2)cc1`, the activity (max response) is -9.53%.

With `Cc1ccccc1-n1c(Cn2ncc3c(N)ncnc32)nc2cccc(C)c2c1=O`, the activity (max response) is 2.46%.

As to `O=P1(N(CCCl)CCCl)NCCCO1` (stereo not given), the activity (max response) was 0.4% and 11%.

As for `CN(C)CCN(C)CCc1ccc(Cl)c(Cl)c1`, the activity (max response) is -5.37%.

On to `CC1(N2CCC(n3c([C@@H]4CCCNC4)nc4ccccc43)CC2)CCCCCCC1`, for which the Potency was 28.2 µM (active).

`COc1cc(CCN)cc(OC)c1OC`: the activity (max response) was -7.31%.

In the case of `N=c1c2c(-c3ccccc3)c(-c3ccccc3)n(Cc3ccccc3)c2ncn1C1CCC(O)CC1` (stereo not given), the Potency was 17.8 µM (active).

Take `COc1ccc(N(C(=O)Oc2c(C)cccc2C)c2ccnc(Nc3ccc(N4CCN(C)CC4)cc3)n2)c(OC)c1`: the Potency was 8.91 µM (active).

Turning to `CCC(OC(C)=O)C(CC(C)NC)(c1ccccc1)c1ccccc1` (stereo not given), the Potency is 28.2 µM (active).

As to `CNC(C)Cc1ccc2c(c1)OCO2` (stereo not given), the activity (max response) is -2%.

Regarding `C[C@H](CN1CCOCC1)C(C(=O)N1CCCC1)(c1ccccc1)c1ccccc1`, the activity (max response) is -12.8%.

With `CCC(=O)OC1(c2ccccc2)CCN(C)CC1`, the activity (max response) is -11.5%.

In the case of `O=C(N[C@H]1N=C(c2ccccc2F)c2cccc3c2N(CC3)C1=O)c1cc2ccccc2[nH]1`, the activity (max response) is 11.2%.

As for `O=C1NCN(c2ccccc2)C12CCN(CC1COc3ccccc3O1)CC2` (stereo not given), the activity (max response) is -9.54%.

Take `CC[C@H]1C[C@H]2[C@@H]3CCC4=CC(=O)CC[C@@H]4[C@H]3CC[C@]2(C)[C@H]1O`: the activity (max response) is -16.6%.

As to `C[N+]1(CCF)[C@@H]2CC[C@H]1CC(OC(=O)C(O)(c1ccccc1)c1ccccc1)C2` (stereo not given in full), the activity (max response) was 9.46%.

On to `CCN1CCCC1CNC(=O)C(O)(c1ccccc1)c1ccccc1` (stereo not given), for which the activity (max response) was -3.88%.

For `N#Cc1nn(-c2c(Cl)cc(C(F)(F)F)cc2Cl)c(N)c1S(=O)C(F)(F)F` (stereo not given), the Potency is 5.8 µM (active).

With `Cn1c(CCCCCCC(=O)NO)nc2cc(N(CCCl)CCCl)ccc21`, the Potency was 15.8 µM (active).

With `COc1cc(CC(C)N)c(OC)cc1Br` (stereo not given), the activity (max response) was -4.97%.

As to `CC(=O)Nc1ccc(OC[C@](C)(O)C(=O)Nc2ccc([N+](=O)[O-])c(C(F)(F)F)c2)cc1`, the activity (max response) was 0.634%.

`CN[C@@H](C)[C@H](O)c1ccccc1`: the activity (max response) is -4.49%.

With `CN1C(=O)CCS(=O)(=O)C1c1ccc(Cl)cc1` (stereo not given), the activity (max response) was 1.09% and -1.33%.

For `C1CN2CCC1CC2`, the activity (max response) is 2.77%.

With `CCC1(CC)C(=O)NC(=O)NC1=O`, the activity (max response) was -9.27%.

On to `CN1CC[C@]23c4c5ccc(O)c4O[C@H]2[C@@H](O)CC[C@H]3[C@H]1C5`, for which the activity (max response) was -1.35%.

Regarding `Nc1ccc(Cl)cc1`, the activity (max response) is 5.53%.

For `CCC1(CCC(C)C)C(=O)NC(=O)NC1=O`, the activity (max response) was 0.531%.

For the molecule `NCc1cccnc1`, the activity (max response) is 4.01%.

For `Cc1ncsc1CCCl`, the activity (max response) was 10.3%.

As to `CC[N+](CC)(CC)CC`, the activity (max response) is 9.95%.

For the molecule `CCN(CC)CCN1C(=O)CN=C(c2ccccc2F)c2cc(Cl)ccc21`, the activity (max response) is 2.24%.

With `Cc1cc(SCc2sc(-c3ccc(C(F)(F)F)c(F)c3)nc2C)ccc1OCC(=O)O`, the activity (max response) is -20.9%.

As to `CC[C@]1(O)CC[C@H]2[C@@H]3CCC4=CCCC[C@@H]4[C@H]3CC[C@@]21C`, the Potency is 3.66 µM (active).

Consider `C[C@]12CCC(=O)C(O)=C1CC[C@@H]1[C@@H]2CC[C@]2(C)C(=O)CC[C@@H]12`, for which the activity (max response) was 4.45% and 4.46%.

For the molecule `O=C1CN=C(c2ccccc2)c2cc([N+](=O)[O-])ccc2N1`, the activity (max response) was -7.73%.

For `CC(CC(C(N)=O)(c1ccccc1)c1ccccc1)N(C)C` (stereo not given), the activity (max response) was 5.97%.

On to `O=C(O)c1ccc(=O)[nH]c1`, for which the activity (max response) was 7.49%.

Turning to `COc1cc(CC#N)cc(OC)c1OC`, the activity (max response) is 12%.

For `NC(=O)CS(=O)C(c1ccccc1)c1ccccc1` (stereo not given), the activity (max response) was 12.6%.
